Assay results as given in PubChem BioAssay (NCATS).
Results filed as inconclusive are left out. The source made the active and inactive calls. The call rests on the fitted dose curve; in most records, active means well fitted curve in the direction sought with a large enough effect; inconclusive means small, poorly fitted or top-dose-only effect, or another doubt; inactive means no such curve, though single readings can be large; an effect the other way counts as inactive or inconclusive.

Experiments:
[1] = molecular target: ATP-dependent 6-phosphofructokinase (Trypanosoma brucei brucei) (UniProt O15648); assay: qHTS Assay to Find Inhibitors of T. brucei phosphofructokinase: hit validation (AID 492961);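 further: luminescence reports ADP formed as PFK phosphorylates fructose-6-phosphate with ATP; on the % scale 0 is the no-effect control and ±100 the full control effect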
Procedure, shortened: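 In this biochemical qHTS validation, titrated compounds were tested against 1.25 nM PFK with 0.1 mM ATP and 0.5 mM F6P. Percent activity came from controls lacking or containing enzyme.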

[2] = qHTS profiling for inhibitors of Plasmodium falciparum proliferation (AID 504749); further: potency means the concentration at half of the fitted maximal effect;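 on activity, negative = inhibition: 0% = DMSO vehicle and full inhibition = artemisinin control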; on all read-outs here: nearly all actives have a fitted effect of over 60% in size; conditions: P. falciparum in erythrocytes, SYBR Green DNA, 72 h; for activity, negative = inhibition: at 28.7 µM (top of the series)
Procedure, shortened: (§1)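 Infected RBCs, 0.3% parasitemia/2.5% Hct final; cpd 72 h, 37 C, 5% CO2; lysis buffer with saponin/triton/SYBR Green I, o/n RT dark; FI 485/535; norm. to artemisinin (0.29 uM) and DMSO.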

3D7 = assay: as above; conditions: P. falciparum in erythrocytes, SYBR Green DNA, 72 h; series mostly up to 28.7 µM
Procedure, shortened: as §1

7G8 = assay: as above; conditions: P. falciparum in erythrocytes, SYBR Green DNA, 72 h; series mostly up to 28.7 µM
Procedure, shortened: as §1

AS120 = assay: as above; conditions: P. falciparum in erythrocytes, SYBR Green DNA, 72 h; series mostly up to 28.7 µM
Procedure, shortened: as §1

ATS189 = assay: as above; conditions: P. falciparum in erythrocytes, SYBR Green DNA, 72 h; series mostly up to 28.7 µM
Procedure, shortened: as §1

CP185 = assay: as above; conditions: P. falciparum in erythrocytes, SYBR Green DNA, 72 h; series mostly up to 28.7 µM
Procedure, shortened: as §1

CP191 = assay: as above; conditions: P. falciparum in erythrocytes, SYBR Green DNA, 72 h; series mostly up to 28.7 µM
Procedure, shortened: as §1

CP192 = assay: as above; conditions: P. falciparum in erythrocytes, SYBR Green DNA, 72 h; series mostly up to 28.7 µM
Procedure, shortened: as §1

CP194 = assay: as above; conditions: P. falciparum in erythrocytes, SYBR Green DNA, 72 h; series mostly up to 28.7 µM
Procedure, shortened: as §1

CP201 = assay: as above; conditions: P. falciparum in erythrocytes, SYBR Green DNA, 72 h; series mostly up to 28.7 µM
Procedure, shortened: as §1

CP203 = assay: as above; conditions: P. falciparum in erythrocytes, SYBR Green DNA, 72 h; series mostly up to 28.7 µM
Procedure, shortened: as §1

CP237 = assay: as above; conditions: P. falciparum in erythrocytes, SYBR Green DNA, 72 h; series mostly up to 28.7 µM
Procedure, shortened: as §1

CP238 = assay: as above; conditions: P. falciparum in erythrocytes, SYBR Green DNA, 72 h; series mostly up to 28.7 µM
Procedure, shortened: as §1

CP247 = assay: as above; conditions: P. falciparum in erythrocytes, SYBR Green DNA, 72 h; series mostly up to 28.7 µM
Procedure, shortened: as §1

CP286 = assay: as above; conditions: P. falciparum in erythrocytes, SYBR Green DNA, 72 h; series mostly up to 28.7 µM
Procedure, shortened: as §1

CP291 = assay: as above; conditions: P. falciparum in erythrocytes, SYBR Green DNA, 72 h; series mostly up to 28.7 µM
Procedure, shortened: as §1

DIV30 = assay: as above; conditions: P. falciparum in erythrocytes, SYBR Green DNA, 72 h; series mostly up to 28.7 µM
Procedure, shortened: as §1

HB3 = assay: as above; conditions: P. falciparum in erythrocytes, SYBR Green DNA, 72 h; series mostly up to 28.7 µM
Procedure, shortened: as §1

P94_40 = assay: as above; conditions: P. falciparum in erythrocytes, SYBR Green DNA, 72 h; series mostly up to 28.7 µM
Procedure, shortened: as §1

ATP-dependent 6-phosphofructokinase (Trypanosoma brucei brucei), sequence (O15648 whole entry, looked up): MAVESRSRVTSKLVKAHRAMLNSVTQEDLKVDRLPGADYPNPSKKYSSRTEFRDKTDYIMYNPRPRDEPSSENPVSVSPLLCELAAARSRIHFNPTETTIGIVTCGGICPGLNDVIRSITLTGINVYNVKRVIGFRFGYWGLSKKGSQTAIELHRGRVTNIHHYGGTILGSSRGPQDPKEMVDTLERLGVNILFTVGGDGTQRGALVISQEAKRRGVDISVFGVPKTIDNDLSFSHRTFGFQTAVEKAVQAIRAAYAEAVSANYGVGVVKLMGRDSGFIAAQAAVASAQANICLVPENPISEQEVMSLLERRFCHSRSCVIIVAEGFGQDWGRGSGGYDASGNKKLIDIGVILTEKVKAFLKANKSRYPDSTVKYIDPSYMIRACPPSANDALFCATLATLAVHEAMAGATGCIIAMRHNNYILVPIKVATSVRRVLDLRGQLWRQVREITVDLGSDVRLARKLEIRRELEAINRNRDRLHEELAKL

CC[C@@]1(O)C[C@H](O[C@H]2C[C@@H](N(C)C)[C@@H](O[C@H]3C[C@@H](O)[C@@H](O[C@H]4CCC(=O)[C@@H](C)O4)[C@@H](C)O3)[C@@H](C)O2)c2c(cc3c(c2O)C(=O)c2c(O)cccc2C3=O)[C@H]1C(=O)OC
inactive: Potency [1]
active: Potency ([2]; parasite line A) 141 nM | Potency ([2]; parasite line B) 199 nM | Potency (3D7) 126 nM | Potency (7G8) 39.8 nM | Potency (AS120) 100 nM | Potency (ATS189) 355 nM | Potency (CP185) 251 nM | Potency (CP191) 199 nM | Potency (CP192) 1070 nM | Potency (CP194) 953 nM | Potency (CP201) 1510 nM | Potency (CP203) 849 nM | Potency (CP237) 35.5 nM | Potency (CP238) 178 nM | Potency (CP247) 251 nM | Potency (CP286) 39.8 nM | Potency (CP291) 849 nM | Potency (DIV30) 953 nM | Potency (HB3) 141 nM | Potency (P94_40) 158 nM

O=[N+]([O-])O[C@H]1CO[C@H]2[C@@H]1OC[C@H]2O
inactive: Potency [1] | activity, negative = inhibition ([2]; parasite line A) 14.3% | activity, negative = inhibition ([2]; parasite line B) -1.17% | Potency (3D7) | Potency (7G8) | Potency (AS120) | Potency (ATS189) | Potency (CP185) | Potency (CP191) | Potency (CP192) | Potency (CP194) | Potency (CP201) | Potency (CP203) | Potency (CP237) | Potency (CP238) | Potency (CP247) | Potency (CP286) | Potency (CP291) | Potency (DIV30) | Potency (HB3) | Potency (P94_40)

OCCN1CC(O)C(O)C(O)C1CO (stereo unspecified)
inactive: Potency [1] | activity, negative = inhibition ([2]; parasite line A) 13.3% | activity, negative = inhibition ([2]; parasite line B) 21.3% | Potency (3D7) | Potency (7G8) | Potency (AS120) | Potency (ATS189) | Potency (CP185) | Potency (CP191) | Potency (CP192) | Potency (CP194) | Potency (CP201) | Potency (CP203) | Potency (CP237) | Potency (CP238) | Potency (CP247) | Potency (CP286) | Potency (CP291) | Potency (DIV30) | Potency (HB3) | Potency (P94_40)

CC[C@@H](C)C(N)C(=O)O (stereo partly specified)
inactive: Potency [1] | activity, negative = inhibition ([2]; parasite line A) 6.94% | activity, negative = inhibition ([2]; parasite line B) 2.73% | Potency (3D7) | Potency (7G8) | Potency (AS120) | Potency (ATS189) | Potency (CP185) | Potency (CP191) | Potency (CP192) | Potency (CP194) | Potency (CP201) | Potency (CP203) | Potency (CP237) | Potency (CP238) | Potency (CP247) | Potency (CP286) | Potency (CP291) | Potency (DIV30) | Potency (HB3) | Potency (P94_40)

COC(c1ccccc1)(c1ccccc1)C(Oc1nc(C)cc(C)n1)C(=O)O (stereo unspecified)
inactive: Potency [1] | activity, negative = inhibition ([2]; parasite line A) 2.94% | activity, negative = inhibition ([2]; parasite line B) 8.39% | Potency (3D7) | Potency (7G8) | Potency (AS120) | Potency (ATS189) | Potency (CP185) | Potency (CP191) | Potency (CP192) | Potency (CP194) | Potency (CP201) | Potency (CP203) | Potency (CP237) | Potency (CP238) | Potency (CP247) | Potency (CP286) | Potency (CP291) | Potency (DIV30) | Potency (HB3) | Potency (P94_40)

NC(=O)NC(CCC(=O)O)C(=O)O (stereo unspecified)
inactive: Potency [1] | activity, negative = inhibition ([2]; parasite line A) -0.405% | activity, negative = inhibition ([2]; parasite line B) 3.49% | Potency (3D7) | Potency (7G8) | Potency (AS120) | Potency (ATS189) | Potency (CP185) | Potency (CP191) | Potency (CP192) | Potency (CP194) | Potency (CP201) | Potency (CP203) | Potency (CP237) | Potency (CP238) | Potency (CP247) | Potency (CP286) | Potency (CP291) | Potency (DIV30) | Potency (HB3) | Potency (P94_40)
